Assay outcomes (PubChem)
Tgondii IFNg: blocks Toxoplasma gondii growth in the presence of IFN-gamma. Toxoplasma gondii growth in IFN-gamma-treated host cells; stronger effect = lower value. activity change, negative = inhibition, % (no concentration beside the values). 69,000 tested, 3.8% active. AID 1259416; in the data active = activity change below about -70%, passing the limit was not always enough;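 also: host cells are HeLa cells infected with Toxoplasma gondii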
Large screens that a line does not name were inactive; ! = repeats disagree. Only a selection was taken, and hits are over-represented in it overall.

CCc1ccc(NC(=O)CN2C(=O)CCc3cc(S(=O)(=O)N4CCCCC4)ccc32)cc1	Tgondii IFNg -97
CCc1ccc(S(=O)(=O)N2CCc3nc(-c4ccc(OC)cc4)sc3C2)cc1	none
O=C(CC(SC(=O)c1ccccc1)c1ccc(Cl)cc1)c1ccccc1 (stereo not drawn)	none
O=C(C[C@H]1CC[C@H](NC(=O)C2CC2)[C@H](CO)O1)Nc1ccccc1	none
COc1ccc2c3c(n(C)c2c1)[C@@H](CO)N(C(=O)Nc1ccc(F)cc1)CC31CCN(S(=O)(=O)c2cccc(C)c2)CC1	Tgondii IFNg -75.5
C[C@@H]1CN([C@@H](C)CO)C(=O)CCCn2nncc2CO[C@H]1CN(C)C(=O)Nc1ccccc1C(F)(F)F	none
O=C(CN1C(=O)CCc2cc(S(=O)(=O)N3CCCCC3)ccc21)Nc1ccccc1	none
Cc1c(C)n(C(=O)CSc2nnc(-c3ccccc3)o2)c2ccccc12	none
COc1ccc2c(c1)NC1(CCN(S(=O)(=O)c3cc(C)ccc3NC(C)=O)CC1)c1cccn1-2	none
O=C(Cn1ncc2c(N3CCN(c4ccccn4)CC3)ncnc21)Nc1ccc(Cl)cn1	Tgondii IFNg -83
CN1C(=O)CCc2cc(C(=O)NCC3CCCO3)ccc21 (stereo not drawn)	none
COc1ccc(-c2nc3c(s2)CN(C(=O)Nc2ccc(C)c(C)c2)CC3)cc1	Tgondii IFNg -95
C#C[C@]1(OC(C)=O)CCC2C3CCC4=C/C(=N/O)CCC4C3CC[C@@]21CC (stereo partly drawn)	Tgondii IFNg -78
COc1ccc(CC(=O)n2[nH]c(=O)ccc2=O)cc1OC	none
COc1ccc(S(=O)(=O)Nc2ccc3c(c2)C(=O)N([C@@H](C)CO)C[C@H](C)[C@@H](CN(C)Cc2ccc(C(F)(F)F)cc2)OCCCC[C@@H](C)O3)cc1	Tgondii IFNg -86
Cc1nc(-c2cc(S(=O)(=O)N3CCCCC3C)c(C)s2)sc1C (stereo not drawn)	none
Cc1nc(-c2ccc(OCC(C)C)c(C#N)c2)sc1C(=O)O	none
CS(=O)(=O)N1CCN(c2ccnc3cc(Cl)ccc23)CC1	none
COc1cc(C(=O)NCCCCCC(=O)O)cc(OC)c1OC	none
COc1ccc(CN(CCN(C)C)c2ncccn2)cc1	none
CC1CCCN(C(=O)C2CCN(Cc3ccc4c(c3)OCO4)CC2)C1 (stereo not drawn)	none
O=C(O)CC1CC2(CCN(C(=O)Cc3cccnc3)CC2)Oc2ccccc21 (stereo not drawn)	none
Cc1cccc(-c2ccc3cc(C(=O)Cc4cccnc4)c(-c4cocn4)n3c2)c1	none
CCOC(=O)c1cnc(N2CCOCC2)nc1N	none
COc1ccc([C@H]2C/C=C\C[C@@H](c3ccc4c(c3)OCO4)NC(=O)CCC(=O)N2)c(OC)c1	none
CC(=O)N1CCN(c2ccc3ccc(C(=O)NCc4cccs4)cn23)CC1	none
O=C(NC(=S)N1CCOCC1)c1ccccc1	none
O=C(N1CCCCC1)C12CC3CC(CC(C3)C1)C2	none
CCN(Cc1ccncc1)C(=O)CN(c1cccc(F)c1)S(C)(=O)=O	none
CC(C)OC(=O)NC(Sc1ccccc1)(Sc1ccccc1)C(F)(F)F	none
COc1ccc(-c2ccccc2[C@H]2[C@@H](CO)N(C(=O)NC3CCCCC3)[C@H]2C#N)cc1	Tgondii IFNg -72.4
O=C(Nc1ccc(Cl)cc1)Nc1ccno1	none
Cc1cc(C)c(NC(=O)c2nc(Nc3ccccc3)c3ccccc3n2)c(C)c1	Tgondii IFNg -77.5
CN1C(=O)c2cc(NS(=O)(=O)c3cccc(F)c3)ccc2OC[C@H]2O[C@H](CC(=O)N3CCc4ccccc4C3)CC[C@@H]21	none
Cc1coc2c1C(=O)C(=O)c1c-2ccc2c(C)cccc12	Tgondii IFNg -72
C[C@H](NC(=O)C[C@@H]1CC[C@H]2[C@H](COc3ccc(NC(=O)C4CCOCC4)cc3C(=O)N2C)O1)c1ccccc1	none
C[C@@H]1CCCCO[C@@H](CN(C)C(=O)C2CCCCC2)[C@@H](C)CN([C@@H](C)CO)C(=O)c2cc(NS(=O)(=O)c3ccccc3)ccc2O1	none
CCCc1ncncc1C(=O)N1CCc2onc(-c3ccc4c(c3)OCO4)c2C1	none
CCOc1ccc(-c2nc(Cn3ccn4nc(-c5ccc(CC)cc5)cc4c3=O)c(C)o2)cc1OC	none
O=c1ccc2cc(S(=O)(=O)N3CCC(N4CCCCC4)CC3)ccc2[nH]1	none
C[C@@H]1CCCCO[C@@H](CN(C)S(=O)(=O)c2ccccc2)[C@H](C)CN([C@@H](C)CO)C(=O)c2cc(NC(=O)Nc3ccc4c(c3)OCO4)ccc2O1	none
O=C(Nc1nccs1)C12CC3CC(CC(C3)C1)C2	none
CCC(=O)N1C[C@@H](O)COC[C@@H]2O[C@@H](CC(=O)NCc3ccc(Oc4ccccc4)cc3)CC[C@H]21	none
Cc1cc(NC(=O)CCS(=O)(=O)c2ccc(Cl)cc2)c2ncccc2c1	none
Cc1cc(C)n(-c2ncnc3c2nnn3Cc2ccccc2Cl)n1	none
CN(C)c1ncc(C2Nc3cc(Cl)ccc3C3=NCCCN32)cn1 (stereo not drawn)	none
Cc1ccc(C(=O)Nc2c(C(=O)NCc3ccccn3)[nH]c3ccc(C)cc23)cc1	none
COc1nn(CC(=O)Nc2nc3c(s2)CCCCCC3)c(=O)c2ccccc12	Tgondii IFNg -86
O=Cc1ccccc1O[C@@H]1O[C@H](CO)[C@H](O)[C@@H](O)[C@H]1O	none
Cc1ccn2cc(C(=O)N3CCCC(c4ncccc4C(=O)N4CCOCC4)C3)nc2c1 (stereo not drawn)	none
CCOc1ccc(NC(=O)C2=C(C)C(=O)OC23CCN(Cc2ccccc2)CC3)cc1	none
CN1C(=O)c2cc(NC(=O)Cc3cccs3)ccc2OC[C@@H]2O[C@H](CC(=O)NCC3CCCCC3)CC[C@@H]21	Tgondii IFNg -78
Cc1nc(C(=O)Nc2ccccc2Cl)cc2c1[nH]c1ccccc12	Tgondii IFNg -81
CC(=O)SC1CC2=CC(=O)CCC2(C)C2CCC3(C)C(CCC34CCC(=O)O4)C12 (stereo not drawn)	none
CC(=O)N1CCO[C@H]2CN(C(=O)Cc3ccccn3)CC[C@@H]2C1	none
CC(C)NC(=O)N1Cc2nccn2CC(COc2cccnc2)C1 (stereo not drawn)	none
COc1ccc(S(=O)(=O)Nc2cncc(C(=O)Nc3ccc(F)cc3F)c2)cc1OC	none
